In PubChem BioAssay (EPA / NIEHS):
Active and inactive are the calls of the source. Rule for the calls: active = hit-call score of the fitted dose curve at least 0.9, where 1 is the maximum; inactive = score below 0.9.

Tests used:
Conditions in all cases: mRNA level, 48 h; actives raise or lower the signal
[1] = read-out: Forkhead box O3 (FOXO3), FOXO3 (gene 2309); assay: LTEA_HepaRG_FOXO3: Life Technologies and Expression Analysis (LTEA) Assay for Forkhead box O3 (FOXO3) using HepaRG (AID 2283459)
Method in brief: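 FOXO3 transcript measured by qRT-PCR (normalized to ACTB, GAPDH, POLR2A) after 48 h exposure of HepaRG cells in serum-free induction medium. Duplicates, eight half-log concentrations up to 100 uM, 0.5% DMSO; gain or loss fitted against DMSO.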

[2] = read-out: ABC Transporter (ABCB1), ABCB1 (gene 5243); assay: LTEA_HepaRG_ABCB1: Life Technologies and Expression Analysis (LTEA) Assay for ABC Transporter (ABCB1) using HepaRG (AID 2283460)
Method in brief: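 ABCB1 transcript level measured by TaqMan qRT-PCR against three housekeeping genes after 48 h chemical exposure of differentiated HepaRG cells. Top concentration 100 uM, half-log steps, eight points, 0.5% DMSO vehicle; bidirectional fit relative to DMSO.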

[3] = read-out: growth arrest and DNA damage 45 (GADD45B), GADD45B (gene 4616); assay: LTEA_HepaRG_GADD45B: Life Technologies and Expression Analysis (LTEA) Assay for growth arrest and DNA damage 45 (GADD45B) using HepaRG (AID 2283461)
Method in brief: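 Human HepaRG monolayers receive chemicals for 48 h at eight half-log concentrations, highest 100 uM, in 0.5% DMSO. Expression is measured by TaqMan qRT-PCR and normalized to ACTB, GAPDH and POLR2A.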

[4] = read-out: ABC Transporter (ABCC3), ABCC3 (gene 8714); assay: LTEA_HepaRG_ABCC3: Life Technologies and Expression Analysis (LTEA) Assay for ABC Transporter (ABCC3) using HepaRG (AID 2283462)
Method in brief: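 Transcriptional change of ABCC3 in HepaRG after 48 h treatment, determined by qRT-PCR normalized to endogenous controls. Concentrations spanned eight half-log steps to 100 uM in 0.5% DMSO.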

[5] = read-out: ABC Transporter (ABCB11), ABCB11 (gene 8647); assay: LTEA_HepaRG_ABCB11: Life Technologies and Expression Analysis (LTEA) Assay for ABC Transporter (ABCB11) using HepaRG (AID 2283463)
Method in brief: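 ABCB11 transcript levels quantified by TaqMan qRT-PCR against three housekeeping genes after 48 h chemical exposure of HepaRG cultures. Concentrations up to 100 uM in half-log steps, 0.5% DMSO vehicle; both induction and suppression scored.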

[6] = read-out: ABC Transporter (ABCC2), ABCC2 (gene 1244); assay: LTEA_HepaRG_ABCC2: Life Technologies and Expression Analysis (LTEA) Assay for ABC Transporter (ABCC2) using HepaRG (AID 2283464)
Method in brief: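 After plating and 48 h culture, HepaRG medium is replaced with serum-free induction medium and chemicals are added (8 concentrations, max 100 uM, 0.5% DMSO) for 48 h. Total RNA then undergoes qRT-PCR for ABCC2 with housekeeping normalization.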

[7] = read-out: Broad substrate specificity ATP-binding cassette transporter ABCG2 (Homo sapiens) (UniProt Q9UNQ0); assay: LTEA_HepaRG_ABCG2: Life Technologies and Expression Analysis (LTEA) Assay for ABC Transporter (ABCG2) using HepaRG (AID 2283465)
Method in brief: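 ABCG2 transcript was quantified by TaqMan qRT-PCR against three housekeeping genes in HepaRG cells. Cells were treated in duplicate for 48 h across an 8-point half-log series up to 100 uM, with 0.5% DMSO vehicle. Gain or loss versus DMSO was fit.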

[8] = read-out: ATP-citrate lyase (ACLY), ACLY (gene 47); assay: LTEA_HepaRG_ACLY: Life Technologies and Expression Analysis (LTEA) Assay for ATP-citrate lyase (ACLY) using HepaRG (AID 2283466)
Method in brief: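 ACLY mRNA quantified by qRT-PCR on Fluidigm arrays against three housekeeping genes, after 48 h chemical treatment of HepaRG cells (top concentration 100 uM, half-log steps, 0.5% DMSO vehicle). Up- or down-regulation fitted relative to DMSO.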

[9] = read-out: Alkaline Phosphatase, Placental (ALPP) gene, ALPP (gene 250); assay: LTEA_HepaRG_ALPP: Life Technologies and Expression Analysis (LTEA) Assay for Alkaline Phosphatase, Placental (ALPP) gene using HepaRG (AID 2283468);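 for AC50: differentiated human HepaRG liver cells in serum-free induction medium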
Method in brief: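 Using human liver HepaRG cells, chemicals are tested in duplicate over 48 h at half-log concentrations topping at 100 uM; phenobarbital 1 mM serves as induction control. ALPP mRNA change by qRT-PCR, bidirectional fit against vehicle.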

[10] = read-out: Bcl-2 (BAD) gene, BAD (gene 572); assay: LTEA_HepaRG_BAD: Life Technologies and Expression Analysis (LTEA) Assay for Bcl-2 (BAD) gene using HepaRG (AID 2283469)
Method in brief: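 Read-out: qRT-PCR of BAD mRNA, normalized to three housekeeping genes. Human HepaRG cultures got 48 h chemical exposure in 0.5% DMSO, duplicate eight-point half-log series topping at 100 uM. Gain or loss of signal fitted versus DMSO vehicle.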

[11] = read-out: Bcl-2 (BAX) gene, BAX (gene 581); assay: LTEA_HepaRG_BAX: Life Technologies and Expression Analysis (LTEA) Assay for Bcl-2 (BAX) gene using HepaRG (AID 2283470)
Method in brief: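 qRT-PCR read-out of BAX mRNA, normalized to three housekeeping genes, after 48 h chemical exposure of human HepaRG cells in serum-free induction medium; eight-point half-log series, top 100 uM, 0.5% DMSO vehicle; bidirectional fit versus DMSO.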

[12] = read-out: adenosine kinase (ADK) gene, ADK (gene 132); assay: LTEA_HepaRG_ADK: Life Technologies and Expression Analysis (LTEA) Assay for adenosine kinase (ADK) gene using HepaRG (AID 2283471)
Method in brief: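 HepaRG (human liver), 48 h chemical exposure, 8-pt half-log series, top 100 uM, 0.5% DMSO vehicle. Readout: ADK mRNA by qRT-PCR vs housekeeping genes; bidirectional curve fit relative to DMSO baseline.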

[13] = read-out: Alpha-fetoprotein (AFP) gene, AFP (gene 174); assay: LTEA_HepaRG_AFP: Life Technologies and Expression Analysis (LTEA) Assay for Alpha-fetoprotein (AFP) gene using HepaRG (AID 2283472)
Method in brief: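 qRT-PCR (Fluidigm TaqMan) readout of AFP transcript, normalized to three housekeeping genes, fitted bidirectionally against 0.5% DMSO baseline. HepaRG cells received chemicals for 48 h in serum-free induction medium, top concentration 100 uM, half-log steps.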

BCL2L11 (gene 10018) = assay: LTEA_HepaRG_BCL2L11: Life Technologies and Expression Analysis (LTEA) Assay for Bcl-2 (BCL2L11) gene using HepaRG (AID 2283473)
Method in brief: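 Human hepatic HepaRG cultures are treated 48 h with test chemicals (maximum 100 uM, 0.5% DMSO vehicle). Expression of BCL2L11 is measured by qRT-PCR against ACTB, GAPDH and POLR2A, with activity in either direction scored relative to vehicle.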

[14] = read-out: Apolipoprotein A-V (APOA5) gene, APOA5 (gene 116519); assay: LTEA_HepaRG_APOA5: Life Technologies and Expression Analysis (LTEA) Assay for Apolipoprotein A-V (APOA5) gene using HepaRG (AID 2283474)
Method in brief: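 Concentration-response of APOA5 expression in HepaRG: eight half-log doses to 100 uM, 48 h, qRT-PCR normalized to ACTB/GAPDH/POLR2A, bidirectional fitting with 0.5% DMSO as baseline.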

[15] = read-out: Apoptosis regulator Bcl-2 (Homo sapiens) (UniProt P10415); assay: LTEA_HepaRG_BCL2: Life Technologies and Expression Analysis (LTEA) Assay for Bcl-2 gene using HepaRG (AID 2283475);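 note: BCL2 transcript by TaqMan qRT-PCR normalised to ACTB GAPDH and POLR2A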
Method in brief: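 qRT-PCR read-out (Fluidigm TaqMan) of BCL2 transcript, normalised to three housekeeping genes, after 48 h chemical exposure of HepaRG cells; 8-point half-log series, top 100 uM, 0.5% DMSO vehicle. Gain or loss of signal fitted relative to DMSO baseline.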

[16] = read-out: Bcl-2 (BID) gene, BID (gene 637); assay: LTEA_HepaRG_BID: Life Technologies and Expression Analysis (LTEA) Assay for Bcl-2 (BID) gene using HepaRG (AID 2283476)
Method in brief: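 HepaRG, 48 h exposure, 8-pt half-log series, top 100 uM, 0.5% DMSO vehicle, duplicates. Readout: BID mRNA by TaqMan qRT-PCR; housekeeping-normalized; bidirectional curve fit vs DMSO baseline.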

[17] = read-out: growth arrest and DNA damage 45 (GADD45A), GADD45A (gene 1647); assay: LTEA_HepaRG_GADD45A: Life Technologies and Expression Analysis (LTEA) Assay for growth arrest and DNA damage 45 (GADD45A) using HepaRG (AID 2283458)
Method in brief: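 HepaRG, 48 h exposure, 8 conc. (top 100 uM, half-log steps), 0.5% DMSO vehicle, duplicates. Read-out: qRT-PCR mRNA level, housekeeping-normalized (ACTB/GAPDH/POLR2A). Curves fit bidirectionally vs DMSO baseline.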

[18] = read-out: Peroxisomal acyl-coenzyme A oxidase 1 (ACOX1) gene, ACOX1 (gene 51); assay: LTEA_HepaRG_ACOX1: Life Technologies and Expression Analysis (LTEA) Assay for Peroxisomal acyl-coenzyme A oxidase 1 (ACOX1) gene using HepaRG (AID 2283467)
Method in brief: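 ACOX1 transcript levels were quantified by TaqMan qRT-PCR against three housekeeping genes after 48 h chemical exposure of differentiated human HepaRG cells. Exposure used eight half-log steps topping at 100 uM, 0.5% DMSO vehicle, in duplicate. Bidirectional curve fits were made relative to DMSO.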

Chain of Broad substrate specificity ATP-binding cassette transporter ABCG2 (Homo sapiens) (Q9UNQ0 whole entry, looked up): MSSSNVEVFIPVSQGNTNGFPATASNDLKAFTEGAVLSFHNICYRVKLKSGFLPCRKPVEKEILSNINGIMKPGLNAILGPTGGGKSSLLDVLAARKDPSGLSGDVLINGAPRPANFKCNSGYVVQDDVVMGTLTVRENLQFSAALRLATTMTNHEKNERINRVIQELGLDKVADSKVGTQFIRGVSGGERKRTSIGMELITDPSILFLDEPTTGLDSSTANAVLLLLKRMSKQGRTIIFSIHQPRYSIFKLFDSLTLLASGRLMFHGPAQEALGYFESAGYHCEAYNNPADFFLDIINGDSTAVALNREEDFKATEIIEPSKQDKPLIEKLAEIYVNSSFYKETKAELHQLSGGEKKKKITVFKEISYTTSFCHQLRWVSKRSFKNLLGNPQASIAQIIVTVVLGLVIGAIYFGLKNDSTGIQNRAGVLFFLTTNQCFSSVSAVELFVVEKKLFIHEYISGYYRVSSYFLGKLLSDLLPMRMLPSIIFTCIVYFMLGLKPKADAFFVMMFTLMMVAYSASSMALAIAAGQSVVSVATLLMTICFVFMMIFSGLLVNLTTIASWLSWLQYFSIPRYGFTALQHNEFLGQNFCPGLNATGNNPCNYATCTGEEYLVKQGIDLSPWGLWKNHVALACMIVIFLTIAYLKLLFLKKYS
Chain of Apoptosis regulator Bcl-2 (Homo sapiens) (P10415 whole entry, looked up): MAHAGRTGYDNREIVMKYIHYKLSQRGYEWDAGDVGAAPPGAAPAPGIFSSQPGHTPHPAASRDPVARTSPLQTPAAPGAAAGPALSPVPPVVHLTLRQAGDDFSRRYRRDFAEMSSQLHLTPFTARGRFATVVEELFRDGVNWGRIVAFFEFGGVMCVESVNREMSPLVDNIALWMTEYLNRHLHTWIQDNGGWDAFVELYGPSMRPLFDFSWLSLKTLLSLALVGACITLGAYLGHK

CCCCOC(=O)[C@@H](C)Oc1ccc(Oc2ccc(C(F)(F)F)cn2)cc1
outcome [1]: inactive
outcome [2]: inactive
outcome [3]: inactive
outcome [4]: inactive
AC50 [5]: 20.6 µM (active)
outcome [6]: inactive
outcome [7]: inactive
outcome [8]: inactive
outcome [9]: inactive
outcome [10]: inactive
outcome [11]: inactive
outcome [12]: inactive
outcome [13]: inactive
outcome (BCL2L11 (gene 10018)): inactive
outcome [14]: inactive
outcome [15]: inactive
outcome [16]: inactive

C#CCOC(=O)[C@@H](C)Oc1ccc(Oc2ncc(Cl)cc2F)cc1
AC50 [17]: 12.4 µM (active)
outcome [1]: inactive
outcome [2]: inactive
outcome [3]: inactive
outcome [4]: inactive
AC50 [5]: 5.03 µM (active)
outcome [7]: inactive
outcome [8]: inactive
outcome [18]: inactive
outcome [9]: inactive
outcome [10]: inactive
outcome [11]: inactive
outcome [12]: inactive
outcome [13]: inactive
outcome (BCL2L11 (gene 10018)): inactive
outcome [14]: inactive
outcome [15]: inactive
outcome [16]: inactive

N#CSCSc1nc2ccccc2s1
outcome [1]: inactive
outcome [2]: inactive
outcome [3]: inactive
outcome [4]: inactive
AC50 [5]: 63.3 µM (active)
outcome [6]: inactive
outcome [7]: inactive
outcome [8]: inactive
AC50 [9]: 40.3 µM (active)
outcome [10]: inactive
outcome [11]: inactive
outcome [12]: inactive
outcome [13]: inactive
outcome (BCL2L11 (gene 10018)): inactive
outcome [14]: inactive
outcome [15]: inactive
outcome [16]: inactive

CCCCOC(=O)C(C)Oc1ccc(Oc2ccc(C(F)(F)F)cn2)cc1 (configuration not stated)
outcome [1]: inactive
outcome [2]: inactive
outcome [3]: inactive
outcome [4]: inactive
outcome [5]: inactive
outcome [7]: inactive
outcome [8]: inactive
outcome [9]: inactive
outcome [10]: inactive
outcome [11]: inactive
outcome [12]: inactive
outcome [13]: inactive
outcome (BCL2L11 (gene 10018)): inactive
outcome [14]: inactive
outcome [15]: inactive
outcome [16]: inactive

O=C(c1ccc(O)cc1O)c1ccc(O)cc1O
outcome [1]: inactive
outcome [2]: inactive
outcome [3]: inactive
outcome [4]: inactive
outcome [5]: inactive
outcome [7]: inactive
outcome [8]: inactive
outcome [9]: inactive
outcome [10]: inactive
outcome [11]: inactive
outcome [12]: inactive
outcome [13]: inactive
outcome (BCL2L11 (gene 10018)): inactive
outcome [14]: inactive
outcome [15]: inactive
outcome [16]: inactive

COc1c(Cl)ccc(Cl)c1C(=O)O
outcome [1]: inactive
outcome [2]: inactive
outcome [3]: inactive
outcome [4]: inactive
outcome [5]: inactive
outcome [7]: inactive
outcome [8]: inactive
outcome [18]: inactive
outcome [9]: inactive
outcome [10]: inactive
outcome [11]: inactive
outcome [12]: inactive
outcome [13]: inactive
outcome (BCL2L11 (gene 10018)): inactive
outcome [14]: inactive
outcome [15]: inactive
outcome [16]: inactive

CCN(Cc1c(F)cccc1Cl)c1c([N+](=O)[O-])cc(C(F)(F)F)cc1[N+](=O)[O-]
outcome [1]: inactive
outcome [2]: inactive
AC50 [3]: 50 µM (active)
outcome [4]: inactive
outcome [5]: inactive
AC50 [7]: 20.3 µM (active)
outcome [8]: inactive
outcome [9]: inactive
outcome [10]: inactive
outcome [11]: inactive
outcome [12]: inactive
AC50 [13]: 50 µM (active)
outcome (BCL2L11 (gene 10018)): inactive
AC50 [14]: 26.7 µM (active)
outcome [15]: inactive
outcome [16]: inactive
